Source: PubChem
Rows were chosen to be rich in hits. Some 3.2% of all compounds tested hit in one or more screens of this group.
Sm TGR inh: inhibitors of Schistosoma mansoni thioredoxin glutathione reductase; Potency, µM (series often up to 114 µM), inactives show at the highest dose activity change, negative = inhibition, most hits filed as inhibitors; AID 485364; purified TGR, DTNB reduction, TNB absorbance 405 nm; Q962Y6; 3% of 360,000 active; note: nearly all actives have a fitted effect of over 60% in size
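TGR 20 nM + NADPH 100 uM (dispensed conc.), cpd preinc 15 min RT; start with NADPH (500 uM addition) then DTNB (15 mM addition). Kinetic TNB absorbance, 405 nm filter. Four-parameter Hill fit across titration.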
Tb PYK inh: blocks Trypanosoma brucei pyruvate kinase; Q57TT1; TbPYK enzyme, Kinase-Glo Plus ATP luminescence, 45 min; Potency, µM (titrated, usually from 76.8 µM), inactives show top-dose activity, negative = inhibition, most hits filed as inhibitors; 0.12% of 410,000 active; AID 624173; note: nearly all actives have a fitted effect of over 50% in size
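Readout: single end-point luminescence (Kinase-Glo Plus, 10 min). Reaction conditions were TbPYK/substrate plus 130 uM ADP, 45 min at RT, pH 7.2 TEA buffer. No-enzyme wells served as controls, and data were normalized before concentration-response fitting.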
RE007 growth inh: less growth of the S. pombe RE007 Vpr strain; S. pombe RE007 Vpr strain, BacTiter-Glo ATP luminescence, 24 h; Potency, µM (series often up to 92.2 µM), for the others: at the top dose activity change, negative = less growth, usual class: inhibitors; 0.21% of 360,000 active; active = well fitted falling curve with a large enough effect; inconclusive = small, poorly fitted or top-dose-only effect; inactive = no such curve, though single readings can be large or run the other way; note: nearly all actives have a fitted effect of over 50% in size
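Fission yeast strain RE007, carrying one chromosomally integrated HIV-1 vpr copy, was seeded at OD 0.01 in PMG+AL medium with 23 nL pinned compound. After 24 h at 30 °C and 99% humidity, viability was read by BacTiter-Glo luminescence.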
LmPK inhibitor: LmPK (Leishmania mexicana) enzyme inhibition; 0.37% of 290,000 active; AID 1721; purified LmPK, Kinase-Glo ATP luminescence, 1 h; Q27686; Potency, µM (titrated, usually from 57.5 µM), inactives show top-dose activity change, negative = inhibition, most hits filed as inhibitors
Target sequence (Q27686 whole entry, looked up): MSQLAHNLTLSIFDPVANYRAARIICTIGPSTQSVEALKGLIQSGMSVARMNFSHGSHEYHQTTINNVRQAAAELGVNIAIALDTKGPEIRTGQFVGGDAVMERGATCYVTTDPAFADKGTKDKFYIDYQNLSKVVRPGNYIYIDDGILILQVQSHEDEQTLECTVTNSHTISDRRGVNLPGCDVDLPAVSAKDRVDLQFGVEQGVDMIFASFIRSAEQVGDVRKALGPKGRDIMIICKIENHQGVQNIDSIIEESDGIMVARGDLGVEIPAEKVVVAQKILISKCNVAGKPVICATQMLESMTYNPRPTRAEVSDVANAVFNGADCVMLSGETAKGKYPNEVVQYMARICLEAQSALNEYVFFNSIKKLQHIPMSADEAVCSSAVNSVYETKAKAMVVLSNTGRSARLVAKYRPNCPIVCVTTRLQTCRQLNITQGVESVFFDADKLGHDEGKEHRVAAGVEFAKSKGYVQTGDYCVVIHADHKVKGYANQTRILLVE
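ATP generated from ADP (0.1 mM) and PEP (0.5 mM) by 0.1 nM LmPK over 1 h at room temperature (pH 7.2 imidazole buffer) was detected by coupled luciferase luminescence. Values were normalized to uninhibited and no-enzyme wells.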
AMA1 RON2 block: AMA1-RON2 (P. falciparum) interaction inhibition; Potency, µM (titrated, usually from 58.2 µM), for inactives: at the highest dose activity change, negative = inhibition, actives largely listed as inhibitors; 0.2% of 360,000 active; AID 720542; AlphaScreen AMA1-biotinylated RON2 peptide binding;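 note: 0% = vehicle wells and -100% = peptide control; nearly all actives have a fitted effect of over 45% in size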
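AMA1 (3D7) with his tag at 25 nM final met compounds first, then biotinylated RON2 peptide at 25 nM; detection used donor plus acceptor beads, 10 µg/mL apiece, read by AlphaScreen after 30 min at room temperature.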
Active calls of the source: *; ? = inconclusive; . = no result shown; [ ] = remark or other dose. Unless noted, calls come from the whole dose curve; as a rule, active = well fitted curve in the direction sought with a large enough effect; inconclusive = small, poorly fitted or top-dose-only effect, or another doubt; inactive = no such curve, though single readings can be large; an effect the other way counts as inactive or inconclusive. Unless noted, % is set by controls: 0 for no effect and ±100 for the full control effect; potency is the fitted concentration of half-maximal effect.

SMILES	Sm TGR inh	Tb PYK inh	RE007 growth inh	LmPK inhibitor	AMA1 RON2 block
O=C(CSc1nc2ccccc2n1Cc1cccc(C(F)(F)F)c1)NCc1ccccc1	2.5%	1.0%	.	.	.
CCCS(=O)(=O)c1c(S(=O)(=O)CCC)c2ccccn2c1C(=O)OC	28.2µM*	-2.5%	5.1%	-1.5%	-7.3%
CN(C)c1ccc(C2NC(=O)c3ccccc3N2)cc1 (centres undefined)	10.4%	-9.3%	8.9%	-3.2%	-17.0%
O=C(O)c1cccc(COc2ccc3c(c2)CCC3)c1	13.1%	-9.8%	2.0%	?	1.1%
O=c1[nH]c(=S)[nH]c(O)c1/C=C1/C=c2ccccc2=N1	?	-19.1%	-20.2%	-1.0%	-4.2%
O=C(c1cnc(N2CCOCC2)c2ccccc12)N1CCN(c2ccccc2)CC1	-4.6%	-0.2%	.	.	.
COc1ccc2c(c1)cc1c(=O)n(CC(=O)NCCc3ccccc3)nc(C)n12	-1.4%	6.6%	.	.	.
CN(CC1CCOCC1)C(=O)CC1C(=O)NCCN1Cc1ccc(Cl)c(F)c1 (centres undefined)	28.2µM*	-1.1%	4.7%	-5.9%	0.3%
O=C(OCCCc1cc2ccccc2c(=O)o1)c1ccc(F)cc1	35.5µM*	-1.0%	-12.8%	.	12.9%
CCCCS/C(=C(/C#N)C(N)=O)c1cc2c([nH]1)CCCC2	10µM*	4.7%	-12.4%	11.6%	?
O=C(CSc1oc(-c2ccco2)nc1S(=O)(=O)c1ccc(Cl)cc1)c1ccc(Cl)cc1	-21.4%	-10.4%	.	.	.
N#Cc1c(N)n(-c2ccccc2N)c2nc3ccccc3nc12	44.7µM*	-2.3%	13.6%	4.6%	2.1%
CCCCn1cc(S(=O)(=O)c2ccc(CC)cc2)c(=O)c2cc(F)c(N3CCCC(C)C3)cc21 (centres undefined)	-0.1%	-0.2%	.	.	.
O=C(c1ccc([N+](=O)[O-])o1)N1CCc2ccccc21	-6.8%	-7.8%	-8.8%	-2.4%	-13.9%
C=C(C=O)CC1CC(O)[C@]2(C)OC3CC4OC5C[C@]6(C)O[C@]7(C)CCC8OC9C[C@]%10(C)OC%11C(C)=CC(=O)OC%11CC%10OC9C[C@@H](C)C8OC7CC6O[C@]5(C)CC5OC5C4OC3CC2O1 (some centres undefined)	11.2µM*	-2.5%	818.6%	-5.8%	42.4%
COc1ccc(OC)c(NC(=O)c2c(NCc3cccs3)sc3c2CCCCC3)c1	39.8µM*	?	.	.	.
CN(C)c1ccc(NC(=O)CN2CCN(CC(=O)Nc3ccc(Br)cc3)CC2)cc1	-2.2%	-0.8%	.	.	.
Cc1ccc(S(=O)(=O)NCCNC(=O)c2ccccc2)cc1	1.9%	-11.1%	9.3%	-4.5%	-1.0%
Cc1ccc(NC(=O)N2CCN(C(=O)c3ccco3)CC2)cc1Cl	4.5%	5.4%	-2.1%	-2.4%	19.9%
CCOC(=O)c1c(C)n(-c2ccc(F)cc2)c2ccc(O)cc12	-5.9%	-13.8%	5.0%	-10.2%	-10.1%
COc1ccc(CN2C=C3C(=O)C(C)(OC(=O)C4CCCC4)C(=O)C=C3C=C2c2ccsc2)cc1 (centres undefined)	-6.1%	-9.6%	6.7%	1.5%[11.5 µM]	-26.6%
O=C(C1CCN(C2CC(=O)N(c3ccc(Cl)cc3)C2=O)CC1)N1CCOCC1 (centres undefined)	14.1µM*	-8.8%	12.6µM*	-2.5%	10.3%
COc1cccc(-n2c(-c3cccc(S(=O)(=O)N(C)C)c3)n[nH]c2=S)c1	5.6%	7.08µM*	6.3%	3.5%	60.4%
Cc1cc(C)nc(Nc2nc3ccccc3o2)n1	-1.3%	2.0%	-13.7%	6.6%	25.9%
Cc1ccc(S(=O)(=O)c2cn(C)c3cc(N4CCCC(C)C4)c(F)cc3c2=O)c(C)c1 (centres undefined)	-11.1%	0.2%	.	.	.
SMILES	Sm TGR inh	Tb PYK inh	RE007 growth inh	LmPK inhibitor	AMA1 RON2 block
Cc1ccc(-n2c(SCC(=O)NCc3ccco3)nnc2-c2cccnc2)cc1	44.7µM*	3.6%	-7.3%	4.6%	-12.7%
Fc1ccccc1-c1nc(-c2ccncc2)no1	-3.7%	-14.7%	?	?	-0.6%
COc1ccc(-c2nc(CS(=O)(=O)CC(=O)NC3CCCCC3C)c(C)o2)cc1 (centres undefined)	?	-28.5%	7.4%	2.1%	9.4%
COc1cc(CNCCSc2nnnn2C)ccc1OCc1ccccc1C	8.4%	-3.4%	.	.	.
Cc1cc(NC(c2cccnc2)c2c(C)[nH]c3ccccc23)no1 (centres undefined)	2.82µM*	-6.4%	-1.2%	0.5%	-2.5%
COCCSc1nnc(NC(=O)C2CCN(C(=O)c3ccco3)CC2)s1	1.3%	1.9%	9.5%	0.0%	-6.6%
COc1ccccc1NC(=O)C1=C(C)Nc2c(C(=O)Nc3ccc(C)cc3)cnn2C1c1cccc(OC)c1OC (centres undefined)	-0.7%	-8.4%	.	.	.
Cc1cc(C(C)(C)C)c(O)c(C(C)(C)C)c1	2.7%	-6.7%	2.6%	-2.5%	-3.4%
Cc1ccc(C(=O)C=CNNC(=O)c2ccccc2)cc1	39.8µM*	-1.7%	0.9%	-5.3%	120.2%
CCN(CC(=O)NCc1ccc(F)cc1)C(=O)/C=C/c1ccco1	20µM*	-7.6%	13.2%	2.5%	-6.6%
CC[C@H](C)[C@H]1O[C@]2(CC[C@@H]1C)C[C@@H]1C[C@@H](C/C=C(\C)[C@H](O[C@@H]3C[C@H](OC)[C@H](O[C@@H]4C[C@H](OC)[C@@H](O)[C@H](C)O4)[C@H](C)O3)[C@@H](C)/C=C/C=C3\CO[C@@H]4[C@H](O)C(C)=C[C@@H](C(=O)O1)[C@]34O)O2	.	-4.4%	.	.	.
CC(/C=N/NC(=O)c1cccnc1)=C\c1ccco1	50.1µM*	7.2%	7.5%	1.9%	69.1%
COc1ccc(C2=CC3=C(Br)C(=O)C(C)(OC(=O)C4CCCC4)C(=O)C3=CO2)cc1 (centres undefined)	7.08µM*	-14.5%	?	-10.5%	?
Cc1ccc(C(=O)/C=C\C(=O)c2ccc(C)cc2)cc1	1.78µM*	?	3.3%	-25.7%	1.8%
CN(Cc1ccon1)C(=O)CC1C(=O)NCCN1Cc1cccc(F)c1F (centres undefined)	?	-9.8%	5.8%	-9.6%	22.2%
CCOC(=O)N1CCN(c2cc(NCCC(=O)O)c3c4c(onc24)-c2ccccc2C3=O)CC1	?	-15.4%	?	15.8µM*	?
S=C(NCc1cccs1)Nc1cc(Cl)cc(Cl)c1	11.2µM*	-4.8%	-11.1%	5.6%	27.3%
COc1cccc(N2CC(NC(=O)c3cc(Cl)ccc3OC)CC2=O)c1 (centres undefined)	8.7%	-2.9%	.	.	.
Cc1cccc(N2C(=O)CC(N3CCN(Cc4ccc(Cl)cc4)CC3)C2=O)c1 (centres undefined)	44.7µM*	-6.3%	?	5.2%	13.7%
CC(=O)SC(C[N+](=O)[O-])c1cn(C(C)=O)c2ccccc12 (centres undefined)	4.47µM*	?	?	10.4%	47.7%
CS(=O)(=O)c1ccc2c(c1)sc1nc(=O)c(/C=C3/C=CC(=O)C(O)=C3)c(N)n12	44.7µM*	-14.1%	-16.3%	-4.9%	-25.8%
O=C(CSc1ccc2nnc(-c3ccncc3)n2n1)NCc1ccco1	3.16µM*	-4.6%	2.8%	43.2%	5.5%
Cc1ccccc1OCc1ccc(-c2nc(C#N)c(NCCCN(C)C)o2)o1	2.5%	-2.7%	.	.	.
